A selection: hits, their analogues and other compounds. The true share with any hit is near 3.6%.
MITF act: activators of MITF-driven TRPM1 promoter reporter, primary screen, cell-based, SK-MEL-5, luciferase, single point | SK-MEL-5 TRPM1-promoter luciferase, 24 h; % of positive control, neutral wells = 0 | activation, % at 12.5 µM | hit rate 0.75% among 300,000 | AID 588334, 2011;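 active = mean activation of at least 80% with every replicate also reaching 80%; inconclusive = mean reaches 80% but some replicate falls short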;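 note: 0% = neutral control wells and 100% = parthenolide positive control wells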
PHOSPHO1 block: PubChem AID 1565. inhibition, % at 13.3 µM. recombinant PHOSPHO1, absorbance phosphatase assay. hit rate 1.1% among 290,000; in the data active = inhibition above about 60%
Target sequence (Q8TCT1 whole entry, looked up): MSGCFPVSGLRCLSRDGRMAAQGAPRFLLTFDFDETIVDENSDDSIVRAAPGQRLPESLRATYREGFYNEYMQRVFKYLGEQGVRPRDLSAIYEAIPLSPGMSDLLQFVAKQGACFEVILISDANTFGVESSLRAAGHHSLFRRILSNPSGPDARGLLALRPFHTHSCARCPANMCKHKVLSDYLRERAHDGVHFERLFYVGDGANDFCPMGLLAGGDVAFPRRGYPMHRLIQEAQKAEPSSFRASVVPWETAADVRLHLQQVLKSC
A3G deaminase: APOBEC3G DNA deaminase inhibitors, primary screen, biochemical, fluorescence, single-stranded DNA substrate, uHTS; inhibition, % at 20 µM; hit rate 0.28% among 330,000; recombinant A3G, ssDNA deamination FAM/TAMRA fluorescence; DNA dC->dU-editing enzyme APOBEC-3G (Homo sapiens), Q9HC16;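 active = inhibition of at least 40% at 20 µM, with no more than 30% in the related APOBEC3A deaminase screen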;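 note: plate controls were DMSO wells with A3G for no effect and wells lacking A3G enzyme for full effect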
Wnt bcat act: Wnt/beta-catenin pathway activators, primary screen, cell-based, plate reader, single point | Wnt/beta-catenin reporter cell assay, activator | hit rate 1.2% among 300,000 | activation, % at 9.35 µM; in the data active = activation above about 30%, passing the limit was not always enough; inconclusive = no clear call, values can overlap the other calls;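 note: 0% = neutral control wells and 100% = positive control wells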
esBAF inh: Bmi1 luciferase reporter increase in mESCs, primary screen, esBAF inhibitor project, mouse ES cells, Bmi1 luciferase knock-in, single point; 24 h; 100% = twice the neutral-well signal; reporter increase, % at 12.5 µM; hit rate 2% among 350,000; in the data active = activation above about 40%; inconclusive = no clear call, values can overlap the other calls;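 note: 0% = median of the plate's neutral control wells and 100% = double that signal; a rise in the Bmi1 reporter signal indicates esBAF inhibition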
APOBEC3A inh: APOBEC3A ssDNA deaminase inhibitors, primary screen, selectivity assay for APOBEC3G inhibitor project, biochemical, FAM/TAMRA oligo cleavage fluorescence; recombinant A3A, FAM/TAMRA ssDNA deamination fluorescence; inhibition, % at 20 µM; hit rate 0.41% among 330,000; AID 493011, 2011;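 active = at least 40% inhibition at 20 µM here, with at most 30% in a related deaminase screen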;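 note: plate controls were A3A with DMSO for no effect and wells lacking A3A enzyme for full effect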
Target sequence (P31941 whole entry, looked up): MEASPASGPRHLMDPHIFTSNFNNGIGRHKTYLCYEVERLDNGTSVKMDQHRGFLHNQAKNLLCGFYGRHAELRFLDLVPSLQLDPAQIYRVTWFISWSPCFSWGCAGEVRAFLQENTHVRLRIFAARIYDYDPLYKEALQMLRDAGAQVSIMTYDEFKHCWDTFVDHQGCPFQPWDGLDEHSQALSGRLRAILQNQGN
The depositor's hits bear a star; u = inconclusive; x = not tested or not shown.

SMILES	MITF act	PHOSPHO1 block	A3G deaminase	Wnt bcat act	esBAF inh	APOBEC3A inh
O=C(CC1Sc2ncnn2C1=O)Nc1ccccc1 (stereo not given)	-6.6	93.6*	27.1	-0.1	-0.6	-2.9
O=C(NCCc1ccccn1)c1ccc2nc(Cc3ccccc3F)oc2c1	53.9	37.6	-2.5	16.1	72.0*	1.3
COc1ccc(NC(=S)NCCSc2ccc(C)cc2)c(OC)c1	7.2	x	-2.3	61.0*	x	-2.0
O=C(Nc1ccc(CN2CCOCC2)cc1)c1ccc(Br)cc1	x	19.1	-4.2	-0.1	u	-7.1
Cc1noc(C)c1NC(=O)N(C)C[C@@H]1Oc2c(NS(=O)(=O)c3ccccc3)cccc2C(=O)N([C@H](C)CO)C[C@@H]1C	x	x	x	x	2.8	x
C[C@H](CO)N1C[C@H](C)[C@H](CN(C)C(=O)Nc2cccc3ccccc23)OCCCC[C@H](C)Oc2ccc(NC(=O)c3ccncc3)cc2C1=O	x	x	x	x	28.7	x
CC(=Nc1ccc(O)cc1)c1sc2ccccc2c1O	75.4	38.1	-1.8	x	x	-0.8
Cc1nn(CCc2nc(-c3ccco3)cs2)c2[nH]c(=O)cc(C(F)(F)F)c12	-0.7	77.4*	48.1	-2.4	-7.2	61.6
O=C(Nc1nc(-c2ccccc2)ns1)c1ccncc1	12.8	41.6	-6.4	u	x	-3.6
Cc1ccc(C(=O)CC(=O)c2cccc(F)c2)c(O)c1	x	16.2	1.0	x	46.2*	-0.5
O=C(Nc1nnc(C2=COCCO2)o1)c1cccc(Br)c1	-5.6	61.0*	1.7	0.6	-4.2	0.3
Clc1ccccc1-c1nnc2sc(-c3ccc(Br)o3)nn12	3.9	79.7*	-6.6	0.4	13.0	-2.0
CC(C)C#Cc1cnc2c(c1)C(=O)N([C@@H](C)CO)C[C@@H](C)[C@H](CN(C)C(=O)CC1CC1)O2	x	x	x	x	1.3	x
COc1cccc(N=c2oc3ccc(OC)cc3cc2-c2nc3ccccc3[nH]2)c1	-8.7	6.9	7.8	20.3	7.8	11.5
CCOC(=O)C1(Cc2cccc(Cl)c2)CCCN(C(=O)c2c(CC)noc2C)C1 (stereo not given)	28.7	-9.1	12.5	4.3	19.9	1.4
Cc1noc(C)c1NC(=O)N(C)C[C@H]1Oc2ccc(NS(C)(=O)=O)cc2CC(=O)N([C@@H](C)CO)C[C@H]1C	x	x	x	x	-8.7	x
COc1ccc(N2CCN(C(=O)CSc3ncccc3-c3nc4ccccc4[nH]3)CC2)cc1	-20.1	93.8*	-7.8	-3.6	-7.3	-7.3
CC(C)NC(=O)Nc1ccc2c(c1)CC(=O)N([C@H](C)CO)C[C@H](C)[C@@H](CN(C)Cc1ccc3c(c1)OCO3)O2	x	x	x	x	-2.1	x
Cc1cccc(-c2noc(CSc3ccccc3)n2)c1	86.7*	48.9	0.2	-0.6	45.7*	0.9
C/C=C/c1ccc2c(c1)O[C@@H](CN(C)C(=O)c1cccc(F)c1)[C@@H](C)CN([C@@H](C)CO)S2(=O)=O	x	x	x	x	-0.6	x
Cc1ccc(NC(=O)CCC(=O)NNC(=O)C(C)(C)C)c(C)c1	5.5	32.2	-2.6	39.9*	x	2.9
O=C(C[C@@H]1C=C[C@H](NC(=O)c2ccccn2)[C@H](CO)O1)NCc1cccc(F)c1	x	x	x	x	6.1	x
CCN(CC)C(=O)CSc1nc2ccc(NC(=O)CSc3nnc(N)s3)cc2s1	1.5	46.0	-1.0	x	-22.1	0.3
O=C(NCCc1ccccc1)c1n[nH]c2ccccc12	62.8	15.3	-0.3	51.9*	24.3	2.0
COc1cc(C(=O)NCc2ccco2)cc(OC)c1OC	2.7	-2.2	4.2	-4.7	x	1.4
SMILES	MITF act	PHOSPHO1 block	A3G deaminase	Wnt bcat act	esBAF inh	APOBEC3A inh
C[C@@H]1CN([C@@H](C)CO)C(=O)c2cccc(NC(=O)Nc3ccccc3)c2O[C@@H]1CN(C)C(=O)Nc1ccc2c(c1)OCO2	x	x	x	x	0.4	x
O=C(Nc1nnc(-c2ccc(Cl)cc2)o1)C1CCCCC1	15.3	17.5	-8.6	-0.6	-7.2	-2.2
O=C(CC1SC(=O)N(c2ccccc2)C1=O)Nc1ccccc1 (stereo not given)	-2.2	28.8	-0.4	x	x	4.8
Cc1cccc(NC2SC(=O)N(c3ccccc3)C2=O)c1 (stereo not given)	0.1	-31.3	-11.1	x	54.8*	-5.0
COc1ccc(-c2noc(-c3cccc(Cl)c3)n2)cc1OC	u	2.3	-2.1	10.9	48.5*	-2.7
Cc1ccc2oc(C(=O)Nc3nnc(C)s3)c(C)c2c1	43.6	4.2	1.8	57.5*	65.1*	4.9
CCOC(=O)c1c(N)sc2c1CCC(C)C2 (stereo not given)	13.8	42.7	9.3	-1.6	2.2	-4.7
Cc1ccc(C2(CCNCc3ccc(N(C)C)cc3)CCOC(C(C)C)C2)cc1 (stereo not given)	-38.4	63.6*	-11.8	3.8	x	3.5
Cc1ccc(N2Cc3ccccc3C2=S)cc1	74.3	-8.2	-3.3	15.7	72.8*	-1.3
COc1ccccc1-n1cc(C(=O)NCC(=O)N2CCN(c3ccccc3)CC2)c2ccccc2c1=O	42.6	63.0*	-1.0	x	25.1	-0.4
O=C(Nc1ncccc1Cl)c1cc2ccccc2o1	51.1	18.3	1.1	46.3*	u	1.6
Cc1noc(C)c1S(=O)(=O)N(C)C[C@@H]1OCCCC[C@@H](C)Oc2ccc(NC(=O)C3CCCCC3)cc2C(=O)N([C@@H](C)CO)C[C@@H]1C	x	x	x	x	10.3	x
Cc1ccc(Nc2nc(N)nc(CSCCO)n2)cc1	41.5	8.9	-8.9	29.1	u	-2.0
Fc1ccc(NC(=S)NN2CCOCC2)cc1Cl	14.8	-0.3	0.4	-0.7	x	5.5
CC(C)NC(=O)Nc1ccc2c(c1)C(=O)N([C@H](C)CO)C[C@@H](C)[C@@H](CN(C)S(=O)(=O)c1ccccc1)OCCCC[C@H](C)O2	x	x	x	x	3.2	x
COC(=O)C(C)N1C(=O)S/C(=C/c2cc(C)n(-c3ccccn3)c2C)C1=O (stereo not given)	20.2	15.2	-3.2	57.0*	-8.8	-2.9
O=C1C2C3C=CC(O3)C2C(=O)N1N=Cc1cccc2ccccc12 (stereo not given)	11.0	x	x	-2.1	45.9*	x
CCOC(=O)c1c(CN2CCC(C)CC2)n(C)c2cc(Br)c(OC)cc12	9.1	46.4	0.9	40.4*	x	4.1
c1ccc(SCc2nc(-c3cccnc3)no2)cc1	108.5*	-3.3	-7.5	x	13.4	-4.2
C[C@@H]1CCCCO[C@@H](CN(C)S(C)(=O)=O)[C@H](C)CN([C@@H](C)CO)C(=O)c2cc(NC(=O)CCCN(C)C)ccc2O1	x	x	x	x	3.5	x
O=C(O)c1ccc(Nc2nc(-c3cccnc3)cs2)cc1	16.6	22.2	-3.1	26.0	u	1.0
CC1(C)CC(=O)C=C(c2ccc(-c3ccc(S(C)(=O)=O)cc3)cc2)C1=O	x	x	x	-0.8	65.3*	x
